# Calls of active or inactive are those of the source. Cut-off read from the data, not from the text of the source, unless noted: active = inhibition above about 80%; inactive = the rest.
# Key:
# [1] = LFS_MB_P medulloblastoma growth inhibition, cell-based, chromothripsis tumors, cisplatin or BGB combos (AID 1671449); details: LFS_MB_P medulloblastoma cells;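 note: cells exposed for 96 hours; 0% = vehicle DMSO and 100% = killing by high DMSO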
# [2] = HDN33 neuroblastoma growth inhibition, cell-based, chromothripsis tumors, cisplatin or BGB combos (AID 1671450); details: HDN33 neuroblastoma cells, stronger effect = higher value;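 note: cells exposed to compound for four days; 0% = vehicle DMSO and 100% = cell killing by high DMSO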
# [3] = ICB984 medulloblastoma cell growth inhibition, synergistic combos for chromothripsis tumors, cisplatin or BGB combos (AID 1671451; call rule not given here;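 note: cells exposed for 96 hours before readout; 0% = vehicle DMSO and 100% = killing by high DMSO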); details: ICB984 medulloblastoma cells, drug combinations, stronger effect = higher value
# [4] = LFS_MB_1R medulloblastoma cell growth inhibition, synergistic combos for chromothripsis tumors, cisplatin or BGB combos (AID 1671452); details: LFS_MB_1R medulloblastoma cells, stronger effect = higher value;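 note: cells exposed for 96 hours before readout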
# [5] = HTB85 osteosarcoma cell growth inhibition, synergistic combos for chromothripsis tumors, BGB or cisplatin IC20 combos (AID 1671453); details: HTB85 osteosarcoma cells, drug combinations, stronger effect = higher value;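 note: cells exposed for 96 hours before readout; 0% = vehicle DMSO and 100% = high DMSO killing control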
# [6] = CRL2098 osteosarcoma cell growth inhibition, synergistic combos for chromothripsis tumors, BGB or cisplatin IC20 combos (AID 1671454); details: CRL2098 osteosarcoma cells, drug combinations, stronger effect = higher value;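 note: cells exposed for 96 h before readout; 0% = vehicle DMSO and 100% = killing by high DMSO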
# [7] = HD-MB03 medulloblastoma cell growth inhibition, synergistic combos for chromothripsis tumors, BGB or cisplatin IC20 combos (AID 1671455; in the data active = inhibition above about 83%;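 note: 0% = vehicle DMSO and 100% = high DMSO as cytotoxic control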); details: HD-MB03 medulloblastoma cells, stronger effect = higher value
# [8] = UWB1.289 ovarian carcinoma cell growth inhibition, synergistic combos for chromothripsis tumors, BGB or cisplatin combos (AID 1671456); details: UWB1.289 ovarian carcinoma cells, stronger effect = higher value;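 note: cells exposed to compound for four days; 0% = vehicle DMSO and 100% = killing by high DMSO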
# [9] = LFS_MB_2R medulloblastoma cell growth inhibition, synergistic combos for chromothripsis tumors, cisplatin combos (AID 1671457); details: LFS_MB_2R medulloblastoma cells, stronger effect = higher value;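 note: cells exposed to compound for four days before readout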
# [10] = MDA-MB-436 breast carcinoma cell growth inhibition, synergistic combos for chromothripsis tumors, BGB or cisplatin combos (AID 1671458; call rule not given here;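 note: cells exposed for 96 hours; 0% = vehicle DMSO and 100% = killing by high DMSO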); details: MDA-MB-436 breast carcinoma growth inhibition, drug combinations, stronger effect = higher value
# [11] = UWB1.289_BRCA1 ovarian cancer growth, cell-based, BGB or cisplatin combinations (AID 1671459); details: UWB1.289 BRCA1 ovarian carcinoma, drug combinations, stronger effect = higher value
# [12] = human astrocyte viability loss, single and combined drugs, cytotoxicity control for chromothriptic childhood tumor combination screen, cell-based, BGB or cisplatin IC20 combos (AID 1671460); details: Human astrocytes, drug combinations, stronger effect = higher value;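 note: cells exposed to compounds for 96 hours before viability readout; 0% = vehicle and 100% = killing control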
# [13] = growth inhibition of BT084 medulloblastoma cells, cell-based, ICGC_MB145, cisplatin and BGB IC40 combos (AID 1671461); details: drug combinations, stronger effect = higher value;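 note: cells exposed to drugs for 96 hours; 0% = vehicle DMSO and 100% = high DMSO full killing control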
# [14] = growth inhibition of RCMB18 medulloblastoma cells, cell-based, cisplatin and BGB IC40 combos (AID 1671462); details: stronger effect = higher value;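 note: cells exposed to compound for four days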
# [15] = growth inhibition of CRL1545 osteosarcoma cells, cell-based, cisplatin and BGB IC20 combos (AID 1671464); details: stronger effect = higher value;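 note: cells exposed to compound for 96 hours before readout; 0% = vehicle DMSO and 100% = high DMSO killing control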
# [16] = measured here: combination with BGB IC40, at 0.05 µM
# [17] = measured here: with BGB IC20 combination, at 0.5 µM
# [18] = measured here: with cisplatin IC20 combination, at 0.5 µM
# [19] = measured here: combination with cisplatin, at 0.5 µM
# [20] = measured here: combination with cisplatin, at 5 µM
compound,measurement,setting,value
COc1ccc(-c2nc(-c3cc(C(F)(F)F)cc(C(F)(F)F)c3)n(Cc3ccc(C(N)=O)cc3)c2-c2ccc(OC)cc2)cc1,inhibition,"[1]; at 0.5 µM, stronger effect = higher value",-25% (inactive)
same,inhibition,"[1]; measured here: combination with BGB IC20, at 0.005 µM",-26.9%
same,inhibition,"[1]; measured here: combination with BGB IC40, at 0.005 µM",-58.7%
same,inhibition,[1]; [16],-38.9%
same,inhibition,"[1]; measured here: combination with cisplatin, at 0.5 µM, stronger effect = higher value",-39.3%
same,inhibition,"[1]; measured here: combination with cisplatin, at 5 µM, stronger effect = higher value",-39.4%
same,inhibition,"[2]; BGB combo, at 5 µM",-37.8%
same,inhibition,[2]; at 0.5 µM,0.84% (inactive)
same,inhibition,"[2]; cisplatin combo, at 5 µM",-22.8%
same,inhibition,[2]; [17],36.9%
same,inhibition,[2]; [18],-4.78%
same,inhibition,"[2]; single agent, at 5 µM",-31.8%
same,inhibition,"[3]; BGB IC20 combo, at 0.005 µM",-2.07%
same,inhibition,"[3]; BGB IC40 combo, at 0.005 µM",-30.8%
same,inhibition,"[3]; BGB IC40 combo, at 0.05 µM",-25.1%
same,inhibition,[3]; at 0.5 µM,-9.24% (inactive)
same,inhibition,"[3]; cisplatin combo, at 0.05 µM",-31.6%
same,inhibition,"[3]; cisplatin combo, at 0.5 µM",-14.1%
same,inhibition,"[3]; cisplatin combo, at 5 µM",-32.9%
same,inhibition,"[3]; measured here: 5 uM single agent, at 5 µM",-2.84%
same,inhibition,[4]; at 0.5 µM,-33.2% (inactive)
same,inhibition,[4]; [16],-28.8%
same,inhibition,[4]; [19],-57.5%
same,inhibition,[4]; [20],-46.5%
same,inhibition,[5]; at 0.5 µM,-24.2% (inactive)
same,inhibition,"[5]; measured here: with BGB IC20, at 0.5 µM",-10.5%
same,inhibition,"[5]; measured here: with BGB IC20, at 5 µM",-7.08%
same,inhibition,"[5]; measured here: with cisplatin IC20, at 0.5 µM",-32.4%
same,inhibition,"[5]; measured here: with cisplatin IC20, at 5 µM",-14.9%
same,inhibition,"[5]; single agent, at 5 µM",13.9%
same,inhibition,[6]; at 0.5 µM,-66.2% (inactive)
same,inhibition,"[6]; measured here: combination with BGB at IC20, at 0.5 µM",-72.7%
same,inhibition,"[6]; measured here: combination with cisplatin at IC20, at 0.5 µM",-56.3%
same,inhibition,[7]; at 0.5 µM,-5.54% (inactive)
same,inhibition,"[7]; measured here: combo with BGB at IC20, at 0.5 µM",-5.38%
same,inhibition,"[7]; measured here: combo with cisplatin at IC20, at 0.5 µM",0.332%
same,inhibition,[8]; at 0.5 µM,-10.7% (inactive)
same,inhibition,"[8]; measured here: inhibition with BGB combination, at 0.05 µM",-23.7%
same,inhibition,"[8]; measured here: inhibition with cisplatin combination, at 0.05 µM",-19.3%
same,inhibition,[9]; at 0.5 µM,-16.7% (inactive)
same,inhibition,[9]; [19],-7.64%
same,inhibition,[9]; [20],-13.3%
same,inhibition,[10]; at 0.5 µM,-7.79% (inactive)
same,inhibition,"[10]; measured here: BGB combination, at 0.5 µM",-10.8%
same,inhibition,"[10]; measured here: BGB combination, at 5 µM",-8.02%
same,inhibition,"[10]; measured here: cisplatin combination, at 0.5 µM",-12.9%
same,inhibition,"[10]; measured here: cisplatin combination, at 5 µM",-13.3%
same,inhibition,"[11]; BGB combination, concentration series, at 5 µM",4.42%
same,inhibition,[11]; at 0.5 µM,-9.42% (inactive)
same,inhibition,"[11]; cisplatin combination, concentration series, at 5 µM",7.4%
same,inhibition,[12]; at 0.5 µM,5.71% (inactive)
same,inhibition,"[12]; measured here: combo with BGB IC20, at 0.5 µM",1.56%
same,inhibition,"[12]; measured here: combo with cisplatin IC20, at 0.5 µM",6.54%
same,inhibition,[13]; at 0.5 µM,-7.83% (inactive)
same,inhibition,"[13]; cisplatin combination, at 0.5 µM",-5.41%
same,inhibition,"[13]; cisplatin combination, at 5 µM",-208%
same,inhibition,"[13]; measured here: BGB IC40 combination 0.05 uM, at 0.05 µM",-36.9%
same,inhibition,"[13]; single agent, at 5 µM",-5.53%
same,inhibition,[14]; at 0.5 µM,-23% (inactive)
same,inhibition,"[14]; cisplatin combo, at 5 µM",-55.8%
same,inhibition,"[14]; measured here: BGB IC40 combination, at 0.05 µM",-13.9%
same,inhibition,[14]; [19],-29.4%
same,inhibition,"[14]; single agent, at 5 µM",-12.6%
same,inhibition,[15]; at 0.5 µM,21.1% (inactive)
same,inhibition,[15]; [17],-22.6%
same,inhibition,[15]; [18],42.1%
same,inhibition,"[15]; single agent, at 0.05 µM",-21.9%
same,inhibition,"[15]; single agent, at 5 µM",-24.7%

# — PubChem BioAssay
